An excerpt weighted towards active compounds, which were near 11% of everything screened.
OTUD3 block – blocks human OTUD3 ubiquitin-rhodamine cleavage. purified OTUD3, Ub-rhodamine fluorescence, 2 h. inhibition, % at 25 µM. actives 0.7% (n = 47,000)
USP30 inh – inhibitors of human USP30 deubiquitinase; Q70CQ3; purified USP30, Ub-rhodamine cleavage fluorescence; inhibition, % at 25 µM; actives 5.3% (n = 47,000); AID 1645860
USP28 inh – blocks human USP28 ubiquitin-rhodamine cleavage | purified USP28, Ub-rhodamine cleavage fluorescence, 30 min | Q96RU2 | inhibition, % at 25 µM | AID 1645857 | actives 3% (n = 47,000)
USP17 inh – human USP17-like deubiquitinase inhibition. A8MUK1. purified USP17, Ub-rhodamine cleavage fluorescence, 3 h. inhibition, % at 50 µM. actives 6.5% (n = 47,000)
Target sequence (A8MUK1 whole entry, looked up): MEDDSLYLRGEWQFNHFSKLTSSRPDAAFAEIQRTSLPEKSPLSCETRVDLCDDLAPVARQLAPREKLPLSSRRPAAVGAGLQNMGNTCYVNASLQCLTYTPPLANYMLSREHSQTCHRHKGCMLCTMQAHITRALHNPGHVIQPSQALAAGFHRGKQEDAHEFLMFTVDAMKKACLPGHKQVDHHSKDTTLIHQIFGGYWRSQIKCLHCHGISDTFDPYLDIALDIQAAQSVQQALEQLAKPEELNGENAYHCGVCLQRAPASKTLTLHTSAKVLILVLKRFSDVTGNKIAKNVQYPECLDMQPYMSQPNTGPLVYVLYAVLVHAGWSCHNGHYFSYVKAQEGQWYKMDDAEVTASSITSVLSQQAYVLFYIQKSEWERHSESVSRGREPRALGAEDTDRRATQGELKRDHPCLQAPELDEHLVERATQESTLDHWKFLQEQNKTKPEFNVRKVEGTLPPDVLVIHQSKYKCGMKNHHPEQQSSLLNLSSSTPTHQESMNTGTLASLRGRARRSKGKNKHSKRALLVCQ
Large screens that a line does not name were inactive. No stated cut-off is given here; in the data, active means inhibition above about 30%; inactive means the rest.

Nc1c(-c2nc3ccccc3[nH]2)c2nc3ccccc3nc2n1Cc1cccc(Cl)c1	USP28 inh 36, USP17 inh 46
Cn1c(NC(=O)C2CCCCC2)c(-c2ccccn2)c(=O)c2ccccc21	none (no result: USP30 inh, USP28 inh)
COc1ccc(OC)c(-c2cc(C(=O)Nc3c(C)nn(Cc4ccccc4)c3C)no2)c1	USP28 inh 79.8
O=C(C1CCCN(S(=O)(=O)N2CCCCCC2)C1)N1CCN(c2ccccc2)CC1 (configuration not stated)	USP28 inh 54
Cc1ccc(C(=O)Nc2ncc3c(Cl)cccc3n2)cc1	USP30 inh 33.4, USP17 inh 30.9
O=C(CSc1nnc(-c2cc3ccccc3[nH]2)o1)Nc1cccc(F)c1	none
Cc1cccc(NC(=O)Cn2c(=O)nc(N(C)c3ccccc3)c3ccccc32)c1	USP28 inh 41
Cc1ccc(-c2cnc(C3CC3)o2)cc1S(=O)(=O)N1CCOCC1	none
C=C1O[C@](CO)(n2cnc3c(N)ncnc32)[C@@H](O)[C@H]1O	none
COC(=O)CCSc1ncnc2c1sc1nc(N3CCOCC3)c3c(c12)CC(C)(C)OC3	none (no result: USP30 inh, USP28 inh)
CS(=O)(=O)c1ccc(N2CCCN(C(=O)c3ccc(Cl)cc3)CC2)cc1	none (no result: USP17 inh)
CCN1CCN(C(=O)Cn2c(C)ccc(NC(=O)c3ccccc3)c2=O)CC1	none
O=C(COC(=O)c1ccc2c(=O)n3c(nc2c1)CCCCC3)c1ccc2c(c1)OCCO2	none
O=C1CN(C(=O)CC2CCCCC2)C(c2ccccc2)c2cc(Br)ccc2N1 (configuration not stated)	USP30 inh 40.7
Cc1ccc(NC(=O)N2CCC3(CC2)Nc2ccccc2-n2cccc23)cc1	none
COc1ccc(CCNC(=O)CCn2c(=O)c3ccccc3n(Cc3ccccc3C#N)c2=O)cc1OC	none
Cc1cccc(C(=O)N2CCC(C(=O)c3ccc4c(c3)OCCO4)CC2)c1	USP28 inh 30
Cc1ccc(Cn2c(C(=O)O)c(CNCc3cccnc3)c3ccccc32)cc1	none
COc1cccc(NC(=O)c2cc(-c3cccs3)on2)c1	USP30 inh 34, USP28 inh 32, USP17 inh 39
COc1ccccc1OCCNC(=O)c1cc(C2CC2)nc2c1cnn2C(C)C	USP28 inh 61.3
CCc1ccc2[nH]c(=O)c(CN(C(=O)Nc3ccccc3Cl)C3CCCC3)cc2c1	none
O=C(NCc1ccc(CN2CCCC2)cc1)c1cc2ccccc2[nH]c1=O	USP17 inh 65.3
O=C(Cn1c(=O)n(CC2CCC(C(=O)NC3CCCC3)CC2)c(=O)c2ccccc21)NCCC1=CCCCC1 (configuration not stated)	USP30 inh 40.2, USP17 inh 49.9
Cc1ccc(C(=O)N2CC[C@@H]3[C@H](C2)CN3C(=O)c2ccccc2)cc1	USP30 inh 30
O=C(CCCn1c(=O)c2ccccc2n(Cc2cc(=O)n3ccccc3n2)c1=O)NCc1ccco1	none
CCC(=O)Nc1cccnc1-c1ccc(C(=O)Nc2cccc(OC)c2)cc1	USP28 inh 57
Cn1c(CN2CCOCC2)nnc1SCC(=O)Nc1ccc(C#N)cc1	none
Cc1ccc(Cn2cc(S(=O)(=O)N3CCCCC3)ccc2=O)cc1	none
Cc1ccc(-c2cc(NC(=O)C(C)C)c(=O)n(CC(=O)Nc3cccc(F)c3)n2)cc1	none
COc1ccc(C)cc1NC(=O)/C=C/c1ccc(F)cc1	none
Cc1ccc(OCC2Cn3c(nc4c3c(=O)[nH]c(=O)n4C)O2)cc1C (configuration not stated)	USP17 inh 66 (no result: USP30 inh, USP28 inh)
CNC(=O)C1CN(C(=O)Nc2cccc(C)c2)CC12CCCC2 (configuration not stated)	none
Cc1ccccc1S(=O)(=O)N1CCC(n2cnnc2C2CC2)CC1	none
COc1ccccc1NC(=O)Nc1ccc2sc(NC(=O)C3CCCCC3)nc2c1	USP30 inh 31
CC(=O)c1ccc(NC(=O)CCc2c(C)c3c(C)nn(-c4ccccc4)c3n(C)c2=O)cc1	USP17 inh 38
O=C(Nc1cccc(S(=O)(=O)N2CCCC2)c1)c1ccc(N2CCOCC2)c([N+](=O)[O-])c1	USP28 inh 40.7
O=C(COc1ccc(Cl)cc1)NCc1nnc(SCC(=O)N2CCc3ccccc32)o1	USP30 inh 39.6
COc1ccc(Br)cc1CNC(=O)C1CCCN(c2nnc(N3CCCC3=O)s2)C1 (configuration not stated)	USP17 inh 39.7
COc1ccc(OCC(=O)N2CCc3cc(-c4noc(C)n4)ccc32)cc1	USP17 inh 35
O=C(Nc1ccccc1C(F)(F)F)c1ccc(N2CCCC2)nn1	none
Nc1ncnc(SCc2c(Cl)cccc2Cl)n1	none
Cc1ccc(NC(=O)CNC(=O)c2cc3ccccc3o2)cc1	USP17 inh 55.4
CC(=O)/C=C/C1(O)C(C)=CC(=O)CC1(C)C (configuration not stated)	USP30 inh 33
Cc1c(Cc2ccccc2)c(=O)oc2cc3occ(-c4ccc5ccccc5c4)c3cc12	USP17 inh 31.9
CCn1ncc(S(=O)(=O)Nc2ccn(Cc3ccccc3C)n2)c1C	none
O=C(CNC(=O)c1cc2ccccc2o1)Nc1ccc2c(c1)OCCO2	USP28 inh 56.2, USP17 inh 63.4
CCOc1ccc2nc(-n3nc(C)c4c3NC(=O)CC4c3cc(C)sc3C)sc2c1 (configuration not stated)	USP30 inh 36.0
COc1ccc(C(C(=O)NC2CCCCC2)N(C(=O)CCCC(=O)Nc2ccccn2)c2ccccc2C)cc1 (configuration not stated)	USP17 inh 56
Cc1cc(C)nc(NC(=O)c2c(C)nc3sccn23)c1	USP17 inh 31 (no result: USP30 inh, USP28 inh)
Cc1ccc(S(=O)(=O)N2C[C@H]3C[C@H](C(=O)NC(C)C)[C@@H](C2)O3)cc1	none
CCOC(=O)c1sc2c(c1C)c(=O)n(Cc1ccccc1)c(=O)n2CC(N)=O	USP30 inh 55
Cc1ccc(Cn2c(=O)c3ncccc3n(CC(=O)NCc3ccc(F)cc3)c2=O)cc1	OTUD3 block 45.2, USP30 inh 84.0, USP28 inh 78.4, USP17 inh 76.6
COc1cccc(-c2cc(C(=O)N3CC(c4nc5ccccc5[nH]4)C3)[nH]n2)c1	USP28 inh 33
COc1cc(C2CCN(S(=O)(=O)c3cccc(F)c3)CC2)on1	none (no result: USP17 inh)
CCCCCC(O)/C=C/C(O)C(O)CCCCCCCC(=O)O (configuration not stated)	none
Cc1ccc2[nH]c(=O)c(CN(Cc3ccco3)S(=O)(=O)c3ccccc3)cc2c1	none (no result: USP17 inh)
CCc1cccc(-n2nc(C)c3c2NC(=O)CC3C(=O)c2ccc(C)s2)c1 (configuration not stated)	none
CC(OC(=O)c1ccc(N2CCCC2=O)cc1)C(=O)Nc1ccc2c(c1)OCCO2 (configuration not stated)	USP17 inh 43
O=C(CC1CCN(C(=O)C2CCCCC2)CC1)N1CCN(c2ccccc2)CC1	none
Cc1ccc(-c2cc(C(=O)NCc3cccnc3)c(C)o2)cc1	none (no result: USP17 inh)
